{
  "source": "PubChem BioAssay AID463095",
  "about": "(Sanford-Burnham Center for Chemical Genomics, 2010)",
  "note": "This is one part of the list. A number with no mark means an inactive call.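 Rule for the calls: active = proliferation increase above 40% at any of the four tested concentrations; inactive = the rest.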",
  "data": [
    {"assay": "inducers of beta-cell proliferation in MIN6, confirmation, MIN6 cells, mouse (AID 463095)", "details": "ATPlite luminescence, 48 h; series mostly up to 50 µM; proliferation increase: at the top concentration", "units": {"proliferation increase": "%"}, "values": [
      {"smiles": "O=C(N/N=C/c1c(O)n(Cc2ccccc2)c(=O)[nH]c1=O)c1ccccc1", "proliferation increase": 0.3},
      {"smiles": "COC(=O)COc1cc(C)cc2oc(=O)c3c(c12)CCCC3", "proliferation increase": 2.6},
      {"smiles": "c1cc2c(cc1CCNC1CCCCCC1)OCO2", "proliferation increase": -3.3}
    ]}
  ]
}
